Data reported in PubChem BioAssay (Tox21).
Records with an inconclusive call do not appear. The source made the active and inactive calls. Calls come from the whole dose curve; as a rule, active = well fitted curve in the direction sought with a large enough effect in the repeat runs; inconclusive = weak or mixed curves; inactive = no such curve, though single readings can be large; an effect the other way counts as inactive or inconclusive. Positions of bridges follow the written chain, without caps; N, C: chain ends. Non-standard residues stand in square brackets, D forms with d. Residues, ends and D or L forms follow the SMILES beside them. hArg = N=C(N)NCCCC[C@H](N)C(=O)O; Mpa = O=C(O)CCS

Assay: qHTS RealTime-Glo MT Cell Viability Assay in HEK293 cells - 0 hour (AID 1224880); note: top concentration of the series differs between compounds; nearly all actives have a fitted effect of over 45% in size
Conditions: RealTime-Glo luminescence; series mostly up to 76.8 µM; activity change, negative = cytotoxicity: at the top concentration
Method in brief: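 qHTS format; HEK293 cells with NanoLuc/prosubstrate reagent, 37 C/5% CO2 for 5 h pre-dosing; compounds 23 nL in DMSO; luminescence at each time point reflects viable cells.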
% is set by controls: 0 for no effect and ±100 for the full control effect.

SMILES	activity change, negative = cytotoxicity
NC(=O)[C@@H]1CSSCCC(=O)N[C@@H](CCCCN=C(N)N)C(=O)NCC(=O)N[C@@H](CC(=O)O)C(=O)N[C@@H](Cc2c[nH]c3ccccc23)C(=O)N2CCC[C@H]2C(=O)N1 ([Mpa][hArg]GDWPC-NH2; disulfide 1-7)	5.44% [at 35.3 µM] (inactive)
C=CC(=O)OCC1CCCO1 (centres undefined)	5.32% (inactive)
CCCCCCCCCOC(=O)c1ccccc1C(=O)OCCCCCCCCC	-1.04% (inactive)
CC(C)COC(=O)c1ccccc1	15% (inactive)
COC(=O)c1cc(Cl)cc(Cl)c1	10.9% (inactive)
CC1(C)Cc2cccc(N)c2O1	8.21% (inactive)
CCCCOCC(C)O (centres undefined)	0.221% (inactive)
c1ccc(-c2nn[nH]n2)cc1	-6.12% (inactive)
CO/N=C(/C(=O)N[C@@H]1C(=O)N2C(C(=O)[O-])=C(C[n+]3ccn4ncccc43)CS[C@H]12)c1nsc(N)n1	4.47% [at 35.3 µM] (inactive)
CC(C)(CO)C(O)C(=O)NCCCO (centres undefined)	0.884% (inactive)
C[C@H]1[C@@H](c2ccccc2)NC(=O)N1C	2.88% (inactive)
C=CCCCC	11.3% (inactive)
CCOCCOCC	2.9% (inactive)
CN(C)CCCO[C@@H]1[C@H]2OC(C)(C)O[C@H]2O[C@@H]1C(O)CO (some centres undefined)	4.41% [at 35.3 µM] (inactive)
ONc1ccccc1	-12.4% (inactive)

Assay: A CellTox Green Cytotoxicity Assay to monitor cytotoxicity in HEK293 cells - 32 hour (AID 1224881); note: nearly all actives have a fitted effect of over 40% in size
Conditions: CellTox Green fluorescence; series mostly up to 76.8 µM; cytotoxicity increase: at the top concentration
Method in brief: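 Each value comes from one timepoint of a single continuous run in which HEK293 cells with CellTox Green were exposed to compound for up to 40 h at 37 C, dye fluorescence rising with cell death.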

SMILES	cytotoxicity increase
Cc1c(Cl)cccc1Cl	-10.7% (inactive)
C[C@]12CCC(=O)C=C1CC[C@H]1[C@@H]3CC[C@](O)(C(=O)CO)[C@@]3(C)C[C@H](O)[C@@]12F	-0.828% [at 35.3 µM] (inactive)
CCn1cc(C(=O)O)c(=O)c2cnc(N3CCCC3)nc21	4.33% [at 6.97 µM] (inactive)
CCOC(CN1CCN(CC(C)C(=O)c2ccccc2)CC1)c1ccccc1 (centres undefined)	-3.67% [at 15.8 µM] (inactive)
CC(N)CCCC(C)(C)O (centres undefined)	-12.1% [at 35.3 µM] (inactive)
CCCCOC(=O)[C@H](C)O	-0.869% (inactive)
O=C(CCCl)NCCc1ccccc1	-8.81% [at 35.3 µM] (inactive)
c1ccc2c(CC3=NCCN3)cccc2c1	2.29% [at 35.3 µM] (inactive)
C=CCSSCCC	1.13% (inactive)
COc1cc2c(cc1OC)CN(C(=O)[C@H](C)N[C@@H](CCc1ccccc1)C(=O)O)[C@H](C(=O)O)C2	-13.3% [at 35.3 µM] (inactive)
CC(=O)CCc1ccc(OC(C)=O)cc1	-18.1% (inactive)
Cc1ccc(C(C)NC(=O)[C@@H](NC(=O)OC(C)C)C(C)C)cc1 (some centres undefined)	-6.31% (inactive)
CN(C)CCOC(=O)C(c1ccccc1)C1(O)CCCC1 (centres undefined)	-2.34% [at 35.3 µM] (inactive)
Cc1cc(C)c(C(=O)O)c(C)c1	9.59% (inactive)
O=C(NCN1CCOCC1)c1cnccn1	7.07% [at 35.3 µM] (inactive)
COC(C)(OC)OC	0.466% (inactive)
Cc1c(NC(=O)c2cccnc2)c(=O)n(-c2ccccc2)n1C	9.17% [at 35.3 µM] (inactive)
CC1OCCC1=O (centres undefined)	1.86% (inactive)
Cc1ccc(C(=O)O)cc1[N+](=O)[O-]	-2.08% (inactive)

SMILES	cytotoxicity increase
CC1c2ccccc2CN1NC(=O)c1ccc(Cl)c(S(N)(=O)=O)c1 (centres undefined)	9.23% [at 35.3 µM] (inactive)
c1ccc2cnccc2c1	6.25% (inactive)
C[Si]1(C)O[Si](C)(C)O[Si](C)(C)O[Si](C)(C)O[Si](C)(C)O1	-22.2% (inactive)
NC(=O)[C@@H]1CSSCCC(=O)N[C@@H](CCCCN=C(N)N)C(=O)NCC(=O)N[C@@H](CC(=O)O)C(=O)N[C@@H](Cc2c[nH]c3ccccc23)C(=O)N2CCC[C@H]2C(=O)N1 ([Mpa][hArg]GDWPC-NH2; disulfide 1-7)	-5.73% [at 35.3 µM] (inactive)
C=CC(=O)OCC1CCCO1 (centres undefined)	-2.47% (inactive)
CCCCCCCCCOC(=O)c1ccccc1C(=O)OCCCCCCCCC	-1.65% (inactive)
CC(C)COC(=O)c1ccccc1	17.6% (inactive)
COC(=O)c1cc(Cl)cc(Cl)c1	3.36% (inactive)
CC1(C)Cc2cccc(N)c2O1	2.4% (inactive)
CCCCOCC(C)O (centres undefined)	-5.07% (inactive)
c1ccc(-c2nn[nH]n2)cc1	6.27% (inactive)
CO/N=C(/C(=O)N[C@@H]1C(=O)N2C(C(=O)[O-])=C(C[n+]3ccn4ncccc43)CS[C@H]12)c1nsc(N)n1	-0.936% [at 35.3 µM] (inactive)
CC(C)(CO)C(O)C(=O)NCCCO (centres undefined)	-6.31% (inactive)
C[C@H]1[C@@H](c2ccccc2)NC(=O)N1C	1.56% (inactive)
C=CCCCC	-1.27% (inactive)
CCOCCOCC	-2.04% (inactive)
CN(C)CCCO[C@@H]1[C@H]2OC(C)(C)O[C@H]2O[C@@H]1C(O)CO (some centres undefined)	-8.41% [at 35.3 µM] (inactive)
ONc1ccccc1	28.5% (inactive)

Assay: A CellTox Green Cytotoxicity Assay to monitor cytotoxicity in HepG2 cells - 0 hour (AID 1224882); note: nearly all actives have a fitted effect of over 35% in size
Conditions: CellTox Green fluorescence; series mostly up to 76.8 µM; cytotoxicity: at the top concentration
Method in brief: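 Continuous culture of HepG2 cells with a membrane-impermeant DNA dye; rising fluorescence marks dead cells. Compound exposure lasted up to 40 h at 37 C, with reads every 8 h from 0 h.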

SMILES	cytotoxicity
Cc1c(Cl)cccc1Cl	4.05% (inactive)
C[C@]12CCC(=O)C=C1CC[C@H]1[C@@H]3CC[C@](O)(C(=O)CO)[C@@]3(C)C[C@H](O)[C@@]12F	1.29% [at 35.3 µM] (inactive)
CCn1cc(C(=O)O)c(=O)c2cnc(N3CCCC3)nc21	3.1% [at 6.97 µM] (inactive)
CCOC(CN1CCN(CC(C)C(=O)c2ccccc2)CC1)c1ccccc1 (centres undefined)	-4.84% [at 15.8 µM] (inactive)
CC(N)CCCC(C)(C)O (centres undefined)	-5.59% [at 35.3 µM] (inactive)
CCCCOC(=O)[C@H](C)O	1.2% (inactive)
O=C(CCCl)NCCc1ccccc1	2.2% [at 35.3 µM] (inactive)
c1ccc2c(CC3=NCCN3)cccc2c1	-13.3% [at 35.3 µM] (inactive)
C=CCSSCCC	-4.37% (inactive)
COc1cc2c(cc1OC)CN(C(=O)[C@H](C)N[C@@H](CCc1ccccc1)C(=O)O)[C@H](C(=O)O)C2	-5.44% [at 35.3 µM] (inactive)
CC(=O)CCc1ccc(OC(C)=O)cc1	0.425% (inactive)
Cc1ccc(C(C)NC(=O)[C@@H](NC(=O)OC(C)C)C(C)C)cc1 (some centres undefined)	0.658% (inactive)
CN(C)CCOC(=O)C(c1ccccc1)C1(O)CCCC1 (centres undefined)	-0.64% [at 35.3 µM] (inactive)
Cc1cc(C)c(C(=O)O)c(C)c1	0.492% (inactive)
O=C(NCN1CCOCC1)c1cnccn1	1.38% [at 35.3 µM] (inactive)
COC(C)(OC)OC	1.07% (inactive)
Cc1c(NC(=O)c2cccnc2)c(=O)n(-c2ccccc2)n1C	2.05% [at 35.3 µM] (inactive)
CC1OCCC1=O (centres undefined)	3.63% (inactive)
Cc1ccc(C(=O)O)cc1[N+](=O)[O-]	0.0939% (inactive)

SMILES	cytotoxicity
CC1c2ccccc2CN1NC(=O)c1ccc(Cl)c(S(N)(=O)=O)c1 (centres undefined)	-1.99% [at 35.3 µM] (inactive)
c1ccc2cnccc2c1	0.0558% (inactive)
C[Si]1(C)O[Si](C)(C)O[Si](C)(C)O[Si](C)(C)O[Si](C)(C)O1	3.57% (inactive)
NC(=O)[C@@H]1CSSCCC(=O)N[C@@H](CCCCN=C(N)N)C(=O)NCC(=O)N[C@@H](CC(=O)O)C(=O)N[C@@H](Cc2c[nH]c3ccccc23)C(=O)N2CCC[C@H]2C(=O)N1 ([Mpa][hArg]GDWPC-NH2; disulfide 1-7)	1.07% [at 35.3 µM] (inactive)
C=CC(=O)OCC1CCCO1 (centres undefined)	-6.4% (inactive)
CCCCCCCCCOC(=O)c1ccccc1C(=O)OCCCCCCCCC	2.16% (inactive)
CC(C)COC(=O)c1ccccc1	0.549% (inactive)
COC(=O)c1cc(Cl)cc(Cl)c1	-2.86% (inactive)
CC1(C)Cc2cccc(N)c2O1	0.434% (inactive)
CCCCOCC(C)O (centres undefined)	0.0803% (inactive)
c1ccc(-c2nn[nH]n2)cc1	3.6% (inactive)
CO/N=C(/C(=O)N[C@@H]1C(=O)N2C(C(=O)[O-])=C(C[n+]3ccn4ncccc43)CS[C@H]12)c1nsc(N)n1	-7.41% [at 35.3 µM] (inactive)
CC(C)(CO)C(O)C(=O)NCCCO (centres undefined)	-0.107% (inactive)
C[C@H]1[C@@H](c2ccccc2)NC(=O)N1C	2.93% (inactive)
C=CCCCC	1.14% (inactive)
CCOCCOCC	-0.788% (inactive)
CN(C)CCCO[C@@H]1[C@H]2OC(C)(C)O[C@H]2O[C@@H]1C(O)CO (some centres undefined)	-2.32% [at 35.3 µM] (inactive)
ONc1ccccc1	-9.05% (inactive)
